# Assay results: PubChem BioAssay AID2284141 (EPA ToxCast)
# Inconclusive results are not listed. Activity calls are given as the source filed them. The calls were made as follows: active = hit-call score of the fitted dose curve at least 0.9, where 1 is the maximum; inconclusive = response in the unintended direction; inactive = score below 0.9.
# Molecular target: hamster Adenylyl Cyclase, Adcy5 (gene 64532) (UniProt Q04400)
# Experiment: ERF_FR_ENZ_rACFSK_Antagonist: Eurofins (ERF) Enzymatic LeadHunter Assay for hamster Adenylyl Cyclase Antagonism
# Description: ERF_FR_ENZ_rACFSK_Antagonist is a biochemical, single-readout assay that uses extracted gene-proteins in a cell-free assay. Measurements were taken 0.16 hour after chemical dosing in a 96-well plate. See Adenylyl Cyclase Hamster Enzymatic Antagonist Assay, Cerep.ERF_FR_ENZ_rACFSK_Antagonist is an assay component calculated from the ERF_FR_ENZ_rACFSK assay. It is designed to measure enzyme activity using a type of enzyme reporter as detected by fluorescence intensity with HTRF technology.Data from the assay component ERF_FR_ENZ_rACFSK_Antagonist was analyzed at the assay endpoint, ERF_FR_ENZ_rACFSK_Antagonist, in the positive analysis fitting direction relative to DMSO as the negative control and baseline of activity. Using a type of enzyme reporter, loss-of-signal activity can be used to understand changes in binding as they relate to gene ADCY5. To generalize the intended target to other relatable targets, this assay endpoint is annotated to the gpcr intended target family, where the subfamily is adenylyl cyclase.
# Hamster cells are incubated for 10 minutes at room temprature. Test Sample Requirements: Minimum for 1) Screen: 60 ul of 10 mM stock -OR- 1 mg (pre-weighed) for 10 uM final testing. 2) Dose Response: 90 ul of 10 mM stock -OR- 1 mg (pre-weighed) for a top concentration at 10 uM.
# Chain of hamster Adenylyl Cyclase, Adcy5 (gene 64532) (Q04400 whole entry, looked up): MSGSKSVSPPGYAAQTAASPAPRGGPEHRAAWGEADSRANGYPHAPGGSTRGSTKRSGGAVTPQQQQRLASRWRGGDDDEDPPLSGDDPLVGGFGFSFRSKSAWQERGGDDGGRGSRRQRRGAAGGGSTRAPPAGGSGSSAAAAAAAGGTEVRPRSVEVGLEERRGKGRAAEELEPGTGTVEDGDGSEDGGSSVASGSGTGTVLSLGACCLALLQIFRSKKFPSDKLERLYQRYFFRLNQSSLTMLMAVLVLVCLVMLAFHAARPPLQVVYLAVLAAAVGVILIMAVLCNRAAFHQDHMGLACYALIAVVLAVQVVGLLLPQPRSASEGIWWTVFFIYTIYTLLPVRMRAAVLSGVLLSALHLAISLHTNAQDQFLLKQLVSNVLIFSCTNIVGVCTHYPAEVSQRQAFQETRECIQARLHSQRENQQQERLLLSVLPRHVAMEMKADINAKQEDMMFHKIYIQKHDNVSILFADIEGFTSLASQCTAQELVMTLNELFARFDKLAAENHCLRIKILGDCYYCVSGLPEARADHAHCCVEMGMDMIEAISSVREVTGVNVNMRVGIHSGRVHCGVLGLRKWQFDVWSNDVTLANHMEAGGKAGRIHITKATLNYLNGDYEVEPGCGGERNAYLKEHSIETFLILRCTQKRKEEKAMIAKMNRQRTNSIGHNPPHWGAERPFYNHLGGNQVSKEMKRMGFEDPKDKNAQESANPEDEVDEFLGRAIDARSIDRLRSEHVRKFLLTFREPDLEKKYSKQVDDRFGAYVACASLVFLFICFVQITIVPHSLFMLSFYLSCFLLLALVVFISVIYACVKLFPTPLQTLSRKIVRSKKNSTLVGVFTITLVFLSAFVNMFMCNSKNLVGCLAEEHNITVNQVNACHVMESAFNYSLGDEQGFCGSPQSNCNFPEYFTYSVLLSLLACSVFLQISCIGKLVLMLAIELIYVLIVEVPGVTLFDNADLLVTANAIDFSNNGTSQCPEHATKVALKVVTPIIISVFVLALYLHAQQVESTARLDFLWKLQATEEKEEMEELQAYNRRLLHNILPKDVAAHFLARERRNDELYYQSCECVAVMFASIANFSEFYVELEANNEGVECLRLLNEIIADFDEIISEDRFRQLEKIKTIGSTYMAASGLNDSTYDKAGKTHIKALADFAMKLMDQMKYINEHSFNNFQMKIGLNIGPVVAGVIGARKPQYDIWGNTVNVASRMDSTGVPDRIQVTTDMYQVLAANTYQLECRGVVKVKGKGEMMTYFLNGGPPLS
SMILES,outcome,AC50
COc1cc(CCC(=O)CC(=O)CCc2ccc(O)c(OC)c2)ccc1O,inactive,–
O=C(/C=C/c1ccc(O)cc1)CC(=O)/C=C/c1ccc(O)cc1,inactive,–
COc1cccc2c1C(=O)c1c(O)c3c(c(O)c1C2=O)C[C@@](O)(C(=O)CO)C[C@@H]3O[C@H]1C[C@H](N)[C@H](O)[C@H](C)O1,–,2600 nM (active)
